Experimental data as given in PubChem BioAssay (Tox21).
Records with an inconclusive call do not appear. Activity calls are given as the source filed them. Unless noted, the call rests on the fitted dose curve; in most records, active means well fitted curve in the direction sought with a large enough effect in the repeat runs; inconclusive means weak or mixed curves; inactive means no such curve, though single readings can be large; an effect the other way counts as inactive or inconclusive.

Legend:
[1] = qHTS RealTime-Glo MT Cell Viability Assay in HEK293 cells - 0 hour (AID 1224880); further: top concentration of the series differs between compounds; nearly all actives have a fitted effect of over 45% in size
Outline: (§1)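 Viable HEK293 cells reduce a cell-permeant prosubstrate; the product diffuses out and is consumed by NanoLuc in the medium to give light. Compounds went in after a 5 h incubation and plates were read over the treatment course.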

[2] = A CellTox Green Cytotoxicity Assay to monitor cytotoxicity in HEK293 cells - 32 hour (AID 1224881); further: nearly all actives have a fitted effect of over 40% in size
Outline: (§2)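 Fluorescence intensity, read at 0, 8, 16, 24, 32 and 40 h of compound treatment, reflected dye binding to DNA of dead HEK293 cells; compounds (23 nL, DMSO) were added 5 h after plating cells with reagent.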

[3] = A CellTox Green Cytotoxicity Assay to monitor cytotoxicity in HepG2 cells - 0 hour (AID 1224882); further: nearly all actives have a fitted effect of over 35% in size
Outline: (§3)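 Using 1536-well format, dye-containing HepG2 suspension was seeded, allowed 5 h at 37 C/5% CO2, dosed by pintool with compounds, positive and negative controls, and imaged for fluorescence across 40 h.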

[4] = A CellTox Green Cytotoxicity Assay to monitor cytotoxicity in HepG2 cells - 32 hour (AID 1224883); further: nearly all actives have a fitted effect of over 50% in size
Outline: as §3

[5] = A CellTox Green Cytotoxicity Assay to monitor cytotoxicity in HEK293 cells - 8 hour (AID 1224884); further: nearly all actives have a fitted effect of over 35% in size
Outline: as §2

[6] = qHTS RealTime-Glo MT Cell Viability Assay in HepG2 cells - 16 hour (AID 1224885); further: nearly all actives have a fitted effect of over 50% in size
Outline: (§4)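 HepG2 cells (600/well) were dispensed with RealTime-Glo reagents, incubated 5 h at 37 °C, then treated with compounds in DMSO for up to 40 h. Nonlytic NanoLuc luminescence reflecting viable cells was read at each stated time point.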

[7] = qHTS RealTime-Glo MT Cell Viability Assay in HEK293 cells - 24 hour (AID 1224886); further: top concentration of the series differs between compounds; nearly all actives have a fitted effect of over 50% in size
Outline: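 HEK293 cells seeded with NanoLuc/prosubstrate reagent, rested 5 h at 37 C, then dosed and kept at 37 C up to 40 h. Nonlytic real-time luminescence from viable cells read at 0, 8, 16, 24, 32 and 40 h.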

[8] = qHTS RealTime-Glo MT Cell Viability Assay in HEK293 cells - 8 hour (AID 1224887); further: top concentration of the series differs between compounds; nearly all actives have a fitted effect of over 50% in size
Outline: as §1

[9] = A CellTox Green Cytotoxicity Assay to monitor cytotoxicity in HEK293 cells - 16 hour (AID 1224888); further: nearly all actives have a fitted effect of over 35% in size
Outline: as §2

[10] = qHTS RealTime-Glo MT Cell Viability Assay in HepG2 cells - 0 hour (AID 1224889); further: nearly all actives have a fitted effect of over 50% in size
Outline: as §4

[11] = A CellTox Green Cytotoxicity Assay to monitor cytotoxicity in HepG2 cells - 8 hour (AID 1224890); further: nearly all actives have a fitted effect of over 45% in size
Outline: as §3

[12] = qHTS assay to identify small molecule antagonists of the estrogen receptor alpha (ER-alpha) signaling pathway using the BG1 cell line in the presence of 0.1 nM 17-beta-estradiol - cell viability counter screen (AID 1259241); further: nearly all actives have a fitted effect of over 40% in size
Outline: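 Cells were plated and left 24 hr, compounds in DMSO were pinned in, 17beta-estradiol was added to 0.1 nM final, and after 22 hr CellTiter-Fluor reagent was added for 30 min before fluorescence was read.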

[13] = qHTS assay to identify small molecule antagonists of the androgen receptor (AR) signaling pathway using the MDA cell line in the presence of 0.5 nM R1881 - cell viability counter screen (AID 1259242); further: nearly all actives have a fitted effect of over 45% in size
Outline: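 Viability of MDA-kb2 cells was multiplexed with the luciferase AR readout; after 16 hr with compounds and R1881 at 0.5 nM final, CellTiter-Fluor fluorescence was recorded.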

[14] = molecular target: Androgen receptor (Homo sapiens) (UniProt P10275); assay: qHTS assay to identify small molecule antagonists of the androgen receptor (AR) signaling pathway using the MDA cell line in the presence of 0.5 nM R1881 (AID 1259243); further: nearly all actives have a fitted effect of over 50% in size
Outline: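 Reporter cells cultured without CO2 receive test chemicals, then 0.5 nM R1881 final; after 16 hr at 37C, ONE-Glo is added and light output recorded.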

[15] = molecular target: Estrogen receptor (Homo sapiens) (UniProt P03372); assay: qHTS assay to identify small molecule antagonists of the estrogen receptor alpha (ER-alpha) signaling pathway using the BG1 cell line in the presence of 0.1 nM 17-beta-estradiol (AID 1259244); further: nearly all actives have a fitted effect of over 50% in size
Outline: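 Estradiol at 0.1 nM (final) stimulates the endogenous ER-alpha of VM7Luc4E2 cells carrying an ERE-driven luciferase; compounds are co-incubated 22 h at 37C and luciferase output quantified by luminescence.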

[16] = qHTS assay to identify small molecule HDAC inhibitors (AID 1259364);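 further: wild-type HCT-116 cells with endogenous class I/II HDAC activity; top concentration of the series differs between compounds; nearly all actives have a fitted effect of over 45% in size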
Outline: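 Read-out: luminescence of HDAC-Glo I/II reagent, 30 min RT, reflecting class I/II deacetylase activity in whole HCT-116 cells pre-exposed 2 h to DMSO-dissolved compounds.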

[17] = qHTS assay to identify small molecule HDAC inhibitors - cell viability counter screen (AID 1259365)
Outline: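 Counter screen in wild-type HCT-116 cells: compounds dissolved in DMSO are pin-transferred onto overnight-plated cells and left 2hr at 37C. ATP-based CellTiter-Glo luminescence then measures viable cells.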

[18] = qHTS assay to identify small molecule antagonists of the sonic hedgehog signaling (Shh) pathway - cell viability counter screen (AID 1259367); further: nearly all actives have a fitted effect of over 55% in size
Outline: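 NIH/3T3-derived Gli1-Luc reporter cells, 2,000/well, plated 4 hr before compound addition, then stimulated with conditioned medium for 24 hr at 37C. Viability measured in the same wells by CellTiter-Fluor fluorescence, reagent added at 23 hr for 1 hr.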

[19] = qHTS assay to identify small molecule agonists of the sonic hedgehog signaling (Shh) pathway - cell viability counter screen (AID 1259366); further: nearly all actives have a fitted effect of over 50% in size
Outline: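 Cells are plated at 2,000 per well and left 4hr at 37C, 5% CO2 before compound addition. After 23hr of treatment, CellTiter-Fluor reagent is added for 1hr at 37C and fluorescence is measured.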

[20] = qHTS assay to identify small molecule phospholipidosis (PLD) inducers (AID 1259344; active means well fitted curve in the direction sought with a large enough effect; an effect the other way counts as inactive or inconclusive)
Outline: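 HepG2 cells, 900/well, treated with compound plus LipidTOX Red for 24 h at 37 C; amiodarone positive and DMSO negative controls. Fixed with paraformaldehyde/Hoechst, then high-content imaging scored LipidTOX pit count and integrated intensity per well and per cell.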
On the % scale 0 is the no-effect control and ±100 the full control effect.

Sequence of Estrogen receptor (Homo sapiens) (P03372 whole entry, looked up): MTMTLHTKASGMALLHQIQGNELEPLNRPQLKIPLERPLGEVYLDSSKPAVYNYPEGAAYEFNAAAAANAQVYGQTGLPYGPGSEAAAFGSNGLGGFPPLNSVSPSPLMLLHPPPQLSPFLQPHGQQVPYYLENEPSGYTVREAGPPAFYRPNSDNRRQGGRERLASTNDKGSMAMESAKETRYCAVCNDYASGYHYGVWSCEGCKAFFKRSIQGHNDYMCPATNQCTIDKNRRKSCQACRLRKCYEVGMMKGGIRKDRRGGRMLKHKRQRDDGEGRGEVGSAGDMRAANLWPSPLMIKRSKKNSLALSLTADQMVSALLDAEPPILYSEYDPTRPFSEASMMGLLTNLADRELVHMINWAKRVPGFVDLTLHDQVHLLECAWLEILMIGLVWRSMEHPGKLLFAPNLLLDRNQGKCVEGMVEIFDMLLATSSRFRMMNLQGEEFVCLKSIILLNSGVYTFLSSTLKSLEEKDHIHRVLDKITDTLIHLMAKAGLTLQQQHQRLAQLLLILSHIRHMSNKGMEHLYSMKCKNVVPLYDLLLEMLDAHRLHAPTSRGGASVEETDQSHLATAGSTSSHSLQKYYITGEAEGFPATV
Sequence of Androgen receptor (Homo sapiens) (P10275 whole entry, looked up): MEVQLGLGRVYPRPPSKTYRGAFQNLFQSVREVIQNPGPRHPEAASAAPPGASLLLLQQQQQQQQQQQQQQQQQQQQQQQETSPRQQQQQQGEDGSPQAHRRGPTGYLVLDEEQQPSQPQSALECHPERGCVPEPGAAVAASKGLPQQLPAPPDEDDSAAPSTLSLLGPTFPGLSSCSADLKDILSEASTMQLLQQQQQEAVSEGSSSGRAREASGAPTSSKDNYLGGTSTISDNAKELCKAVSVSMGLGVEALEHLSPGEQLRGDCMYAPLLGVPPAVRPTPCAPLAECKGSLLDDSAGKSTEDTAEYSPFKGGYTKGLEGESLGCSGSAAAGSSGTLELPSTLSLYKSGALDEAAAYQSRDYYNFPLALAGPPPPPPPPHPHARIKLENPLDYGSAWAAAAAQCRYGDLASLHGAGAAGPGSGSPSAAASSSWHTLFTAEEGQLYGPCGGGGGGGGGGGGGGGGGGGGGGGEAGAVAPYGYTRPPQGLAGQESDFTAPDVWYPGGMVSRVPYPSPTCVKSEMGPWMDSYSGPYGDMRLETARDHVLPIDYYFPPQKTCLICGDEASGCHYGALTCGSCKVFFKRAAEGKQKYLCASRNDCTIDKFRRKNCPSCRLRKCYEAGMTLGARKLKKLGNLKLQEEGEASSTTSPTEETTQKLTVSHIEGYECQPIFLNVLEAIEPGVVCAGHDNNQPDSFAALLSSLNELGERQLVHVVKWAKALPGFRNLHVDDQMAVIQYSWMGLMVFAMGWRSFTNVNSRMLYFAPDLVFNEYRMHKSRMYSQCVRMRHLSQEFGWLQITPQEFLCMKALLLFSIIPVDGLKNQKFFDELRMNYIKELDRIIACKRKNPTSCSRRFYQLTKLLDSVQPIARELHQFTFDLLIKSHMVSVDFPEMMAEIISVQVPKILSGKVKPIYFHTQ

O=S(=O)(Cl)c1c(Cl)cccc1Cl
inactive: Potency [1] | Potency [2] | Potency [3] | Potency [4] | Potency [5] | Potency [6] | Potency [7] | Potency [8] | Potency [9] | Potency [10] | Potency [11] | Potency [12] | Potency [13] | Potency [14] | Potency [15] | Potency [16] | Potency [17] | Potency [18]

Cc1oc(=O)oc1COC(=O)[C@@H]1N2C(=O)[C@@H](NC(=O)[C@H](N)c3ccccc3)[C@H]2SC1(C)C
inactive: Potency [1] | Potency [2] | Potency [3] | Potency [4] | Potency [5] | Potency [6] | Potency [7] | Potency [8] | Potency [9] | Potency [10] | Potency [11] | Potency [12] | Potency [13] | Potency [14] | Potency [16] | Potency [17] | Potency [19]

O=c1[nH]c2cc(C(F)(F)F)c(N3CCOCC3)cc2n(CP(=O)(O)O)c1=O
inactive: Potency [1] | Potency [2] | Potency [3] | Potency [4] | Potency [5] | Potency [6] | Potency [7] | Potency [8] | Potency [9] | Potency [10] | Potency [11] | Potency [12] | Potency [13] | Potency [15] | Potency [20] | Potency [16] | Potency [17] | Potency [19] | Potency [18]

COc1ccc(CCN(C)CCCN2CCc3cc(OC)c(OC)cc3CC2=O)cc1OC
inactive: Potency [1] | Potency [2] | Potency [3] | Potency [4] | Potency [5] | Potency [6] | Potency [7] | Potency [8] | Potency [9] | Potency [10] | Potency [11] | Potency [12] | Potency [13] | Potency [15] | Potency [20] | Potency [16] | Potency [17]

CC1=CC[C@@H]2C[C@H]1C2(C)C
inactive: activity change, negative = cytotoxicity [1] -16.1% [at 15.8 µM] | cytotoxicity increase [2] 1.12% [at 15.8 µM] | cytotoxicity [3] -3.74% [at 15.8 µM] | cytotoxicity increase [4] -9% [at 15.8 µM] | cytotoxicity increase [5] 0.245% [at 15.8 µM] | activity change, negative = cytotoxic [6] 1.14% [at 15.8 µM] | activity change, negative = cytotoxicity [7] 1.87% [at 15.8 µM] | activity change, negative = cytotoxicity [8] -0.368% [at 15.8 µM] | activity change [9] 1.29% [at 15.8 µM, stronger effect = higher value] | activity change, negative = cytotoxicity [10] -1.11% [at 15.8 µM] | cytotoxicity increase [11] -9.84% [at 15.8 µM] | activity change, negative = cytotoxicity [12] 3.19% [at 19 µM] | viability change, negative = cytotoxic [13] 1.84% [at 19 µM] | activity change, negative = inhibition [15] 11.8% [at 19 µM] | activity change, negative = inhibition [16] 0.0628% [at 19 µM] | activity change, negative = cytotoxicity [17] -0.126% [at 19 µM] | viability change, negative = cytotoxic [19] -0.75% [at 19 µM] | viability change, negative = cytotoxic [18] -2.9% [at 19 µM]

C=CC(=O)O
inactive: Potency [1] | Potency [2] | Potency [3] | Potency [4] | Potency [5] | Potency [6] | Potency [7] | Potency [8] | Potency [9] | Potency [10] | Potency [11] | Potency [12] | Potency [13] | Potency [15] | Potency [20] | Potency [16] | Potency [17] | Potency [19] | Potency [18]

O=C(O)c1cc(Cl)cc(Cl)c1O
inactive: Potency [1] | Potency [2] | Potency [3] | Potency [4] | Potency [5] | Potency [6] | Potency [7] | Potency [8] | Potency [9] | Potency [10] | Potency [11] | Potency [12] | Potency [13] | Potency [14] | Potency [17] | Potency [19] | Potency [18]
